# Data reported in the supplement of paper PMC8728848.
# Only a selection was taken, and the strongest signals are over-represented in it overall.
# B1: PILRa (Homo sapiens), Q9UKJ1 (protein)
# chain: MGRPLLLPLLPLLLPPAFLQPSGSTGSGPSYLYGVTQPKHLSASMGGSVEIPFSFYYPWELATAPDVRISWRRGHFHRQSFYSTRPPSIHKDYVNRLFLNWTEGQKSGFLRISNLQKQDQSVYFCRVELDTRSSGRQQWQSIEGTKLSITQAVTTTTQRPSSMTTTWRLSSTTTTTGLRVTQGKRRSDSWHISLETAVGVAVAVTVLGIMILGLICLLRWRRRKGQQRTKATTPAREPFQNTEEPYENIRNEGQNTDPKLNPKDDGIVYASLALSSSTSPRAPPSHRPLKSPQNETLYSVLKA
# Experiments:
# Test in all cases: glycan array binding signal (z-score within array); higher = stronger binding
# Conditions in all cases: glycan notation: IUPAC condensed, linker removed
# [1] = target: Fuc(a1-2)Gal(b1-3)GalNAc(b1-4)[Neu5Ac(a2-3)]Gal(b1-4)Glc
# In short: (§1)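 Arrays were curated from the Consortium for Functional Glycomics database, 3228 in total, and kept only where the protein sequence was available. Binding is expressed as a within-array Z-score. This score was averaged across arrays of the same protein sequence at different concentrations or buffers and across linkers, and negative values can be read as non-binding.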
# [2] = target: Fuc(a1-2)Gal(b1-3)[Fuc(a1-4)]GlcNAc(b1-2)Man(a1-3)[Fuc(a1-2)Gal(b1-3)[Fuc(a1-4)]GlcNAc(b1-2)Man(a1-6)]Man(b1-4)GlcNAc(b1-4)GlcNAc
# In short: as §1
# [3] = target: Fuc(a1-2)Gal(b1-4)[Fuc(a1-3)]GlcNAc(b1-2)[Fuc(a1-2)Gal(b1-4)[Fuc(a1-3)]GlcNAc(b1-4)]Man(a1-3)[Fuc(a1-2)Gal(b1-4)[Fuc(a1-3)]GlcNAc(b1-2)Man(a1-6)]Man(b1-4)GlcNAc(b1-4)GlcNAc
# In short: as §1
# [4] = target: Fuc(a1-2)Gal(b1-4)[Fuc(a1-3)]GlcNAc(b1-3)GalNAc
# In short: as §1
# [5] = target: Fuc(a1-2)[Gal(a1-3)]Gal(b1-3)GlcNAc(b1-3)GalNAc
# In short: as §1
# [6] = target: Fuc(a1-2)[Gal(a1-3)]Gal(b1-4)[Fuc(a1-3)]GlcNAc(b1-3)GalNAc
# In short: as §1
# [7] = target: Fuc(a1-2)[GalNAc(a1-3)]Gal(b1-3)GalNAc(a1-3)[Fuc(a1-2)]Gal(b1-4)GlcNAc
# In short: as §1
# [8] = target: Fuc(a1-2)[GalNAc(a1-3)]Gal(b1-3)GlcNAc(b1-3)GalNAc
# In short: as §1
# [9] = target: Fuc(a1-2)[GalNAc(a1-3)]Gal(b1-4)GlcNAc(b1-3)GalNAc
# In short: as §1
# [10] = target: Fuc(a1-2)[GalNAc(a1-3)]Gal(b1-4)[Fuc(a1-3)]GlcNAc(b1-3)GalNAc
# In short: as §1
# [11] = target: Fuc(a1-3)[Gal(b1-4)]GlcNAc(b1-2)Man(a1-6)[Gal(b1-4)GlcNAc(b1-2)Man(a1-3)]Man(b1-4)GlcNAc(b1-4)GlcNAc
# In short: as §1
# [12] = target: Fuc(a1-3)[Gal3S(b1-4)]GlcNAc6S
# In short: as §1
# [13] = target: Fuc(a1-3)[GalNAc(b1-4)]GlcNAc
# In short: as §1
# [14] = target: Gal(a1-3)Gal(b1-3)GlcNAc(b1-2)Man(a1-3)[Gal(a1-3)Gal(b1-3)GlcNAc(b1-2)Man(a1-6)]Man(b1-4)GlcNAc(b1-4)GlcNAc
# In short: as §1
# Gal(b1-2)Gal = target: Gal(b1-2)Gal
# In short: as §1
# [15] = target: Gal(b1-3)GlcNAc(b1-3)Gal(b1-3)GlcNAc
# In short: as §1
# [16] = target: Gal(b1-3)GlcNAc(b1-6)Gal(b1-4)GlcNAc
# In short: as §1
# [17] = target: Gal(b1-4)GlcNAc(b1-3)[GlcNAc(b1-6)]Gal(b1-4)GlcNAc
# In short: as §1
# Gal(b1-6)Gal = target: Gal(b1-6)Gal
# In short: as §1
# Gal3S(b1-4)Glc6S = target: Gal3S(b1-4)Glc6S
# In short: as §1
# Gal3S(b1-4)GlcNAc6S = target: Gal3S(b1-4)GlcNAc6S
# In short: as §1
# [18] = target: GalNAc(a1-3)GalNAc(a1-3)Gal(a1-4)Gal(b1-4)GlcNAc
# In short: as §1
# GalNAc(b1-3)Gal = target: GalNAc(b1-3)Gal
# In short: as §1
# [19] = target: GalNAc(b1-3)Gal(a1-4)Gal(b1-4)GlcNAc(b1-3)Gal(b1-4)Glc
# In short: as §1
# [20] = target: GalNAc(b1-3)Gal(a1-6)Gal(b1-4)Glc
# In short: as §1
# GlcA(b1-3)GlcNAc = target: GlcA(b1-3)GlcNAc
# In short: as §1
# [21] = target: GlcNAc(a1-3)Gal(b1-4)GlcNAc
# In short: as §1
# [22] = target: GlcNAc(b1-3)Gal(b1-4)GlcNAc(b1-3)Gal(b1-4)GlcNAc
# In short: as §1
# [23] = target: GlcNAc(b1-4)[GlcNAc(b1-6)]GalNAc
# In short: as §1
# Man(a1-2)Man(a1-3)Man = target: Man(a1-2)Man(a1-3)Man
# In short: as §1
# Neu5Ac(a2-3)Gal = target: Neu5Ac(a2-3)Gal
# In short: as §1
# [24] = target: Neu5Ac(a2-3)Gal(b1-3)GalNAc(b1-4)[Neu5Ac(a2-3)]Gal(b1-4)Glc
# In short: as §1
# [25] = target: Neu5Ac(a2-3)Gal(b1-3)GlcNAc
# In short: as §1
# [26] = target: Neu5Ac(a2-3)Gal(b1-3)GlcNAc(b1-3)Gal(b1-3)GlcNAc
# In short: as §1
# Neu5Ac(a2-3)Gal(b1-4)Glc = target: Neu5Ac(a2-3)Gal(b1-4)Glc
# In short: as §1
# [27] = target: Neu5Ac(a2-3)Gal(b1-4)GlcNAc(b1-3)Gal(b1-4)GlcNAc
# In short: as §1
# [28] = target: Neu5Ac(a2-3)Gal(b1-4)GlcNAc(b1-3)Gal(b1-4)GlcNAc(b1-3)Gal(b1-4)GlcNAc
# In short: as §1
# [29] = target: Neu5Ac(a2-3)Gal(b1-4)GlcNAc(b1-3)Gal(b1-4)[Fuc(a1-3)]GlcNAc
# In short: as §1
# [30] = target: Neu5Ac(a2-3)Gal(b1-4)[Fuc(a1-3)]GlcNAc6S
# In short: as §1
# [31] = target: Neu5Ac(a2-6)Gal(b1-4)GlcNAc(b1-2)Man(a1-3)[Man(a1-6)]Man(b1-4)GlcNAc(b1-4)GlcNAc
# In short: as §1
# [32] = target: Neu5Gc(a2-3)Gal(b1-4)[Fuc(a1-3)]GlcNAc
# In short: as §1
binder,measurement,setting,value
B1,glycan array binding signal (z-score),[1],-0.102
same,glycan array binding signal (z-score),[2],4.38
same,glycan array binding signal (z-score),[3],4.02
same,glycan array binding signal (z-score),[4],5.45
same,glycan array binding signal (z-score),[5],0.023
same,glycan array binding signal (z-score),[6],3.41
same,glycan array binding signal (z-score),[7],-0.142
same,glycan array binding signal (z-score),[8],4.4
same,glycan array binding signal (z-score),[9],-0.194
same,glycan array binding signal (z-score),[10],9.37
same,glycan array binding signal (z-score),[11],-0.546
same,glycan array binding signal (z-score),[12],-0.051
same,glycan array binding signal (z-score),[13],-0.102
same,glycan array binding signal (z-score),[14],4.98
same,glycan array binding signal (z-score),Gal(b1-2)Gal,0.001
same,glycan array binding signal (z-score),[15],0.263
same,glycan array binding signal (z-score),[16],-0.136
same,glycan array binding signal (z-score),[17],-0.338
same,glycan array binding signal (z-score),Gal(b1-6)Gal,-0.177
same,glycan array binding signal (z-score),Gal3S(b1-4)Glc6S,0.618
same,glycan array binding signal (z-score),Gal3S(b1-4)GlcNAc6S,-0.01
same,glycan array binding signal (z-score),[18],-0.27
same,glycan array binding signal (z-score),GalNAc(b1-3)Gal,0.508
same,glycan array binding signal (z-score),[19],-0.169
same,glycan array binding signal (z-score),[20],-0.215
same,glycan array binding signal (z-score),GlcA(b1-3)GlcNAc,6.02
same,glycan array binding signal (z-score),[21],0.089
same,glycan array binding signal (z-score),[22],-0.259
same,glycan array binding signal (z-score),[23],-0.213
same,glycan array binding signal (z-score),Man(a1-2)Man(a1-3)Man,-0.144
same,glycan array binding signal (z-score),Neu5Ac(a2-3)Gal,-0.314
same,glycan array binding signal (z-score),[24],-0.281
same,glycan array binding signal (z-score),[25],0.854
same,glycan array binding signal (z-score),[26],-0.15
same,glycan array binding signal (z-score),Neu5Ac(a2-3)Gal(b1-4)Glc,-0.248
same,glycan array binding signal (z-score),[27],1.17
same,glycan array binding signal (z-score),[28],-0.327
same,glycan array binding signal (z-score),[29],-0.125
same,glycan array binding signal (z-score),[30],-0.092
same,glycan array binding signal (z-score),[31],-0.177
same,glycan array binding signal (z-score),[32],-0.343
